Compounds without any hit were thinned out: in the full panel of roughly 83,000, 20% have a hit.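 Assay: single dose, 48 h. Readout: percent growth (0 = no net growth; negative = cell death). Active: <10.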 Values without a mark were called inactive. Calls of active or inactive are those of the source.
Assays:
Assay in all cases: NCI-60 one-dose screen, 48 h (100 = growth as untreated, 0 = no growth, -100 = all killed)
Details in all cases: 10 µM unless noted
SR leukemia = test system: SR leukemia
RPMI-8226 leukemia = test system: RPMI-8226 leukemia
OVCAR-8 ovarian = test system: OVCAR-8 ovarian
OVCAR-5 ovarian = test system: OVCAR-5 ovarian
OVCAR-4 ovarian = test system: OVCAR-4 ovarian
SK-OV-3 ovarian = test system: SK-OV-3 ovarian
IGROV1 ovarian = test system: IGROV1 ovarian
OVCAR-3 ovarian = test system: OVCAR-3 ovarian
NCI/ADR-RES ovarian = test system: NCI/ADR-RES ovarian

Compound | growth (SR leukemia) | growth (RPMI-8226 leukemia) | growth (OVCAR-8 ovarian) | growth (OVCAR-5 ovarian) | growth (OVCAR-4 ovarian) | growth (SK-OV-3 ovarian) | growth (IGROV1 ovarian) | growth (OVCAR-3 ovarian) | growth (NCI/ADR-RES ovarian)
O=S(=O)(NCCCNc1nccc(-c2c(-c3ccccc3)nc3sccn23)n1)c1ccc(F)cc1 | 34.6% | 38.8% | 26.2% | 111% | 36.2% | 59.1% | 32.9% | 49.6% | 22.4%
CCCCC(N)(C(=O)O)C1CCCC1 (stereo not drawn) | 96.4% | 111% | 97.2% | 97.8% | 103% | 117% | 110% | 116% | 97.4%
CC(=O)C1CCC(C)=CC1=O (stereo not drawn) | 101% | 100% | 100% | 103% | 107% | 100% | 102% | 108% | 95.6%
Cc1cc(C)c(S(=O)(=O)N2CCN(c3cc4c(cc3F)c(=O)c(C(=O)O)cn4C3CC3)CC2)c(C)c1 | 39.1% | 22.4% | 59.5% | 42.2% | 75.6% | 81.6% | 35.7% | 91.3% | 69.9%
CCN(C(=O)c1cc2ccccc2[nH]1)[C@H]1CCC[C@@H](NCc2ccc(OC)cc2)C1 | 69.2% | 86% | 100% | 85.5% | 83.3% | 96.6% | 85.4% | 89.6% | 88.4%
CCOC(=O)C1=C(C)NC(=O)NC1c1ccc(OCC(=O)N/N=C/c2ccc(Cl)cc2)cc1 (stereo not drawn) | 68.7% | 90.1% | 95.2% | 87.9% | 95.1% | 88.9% | 94.9% | 99.8% | 106%
CCn1cc(C(=O)O)c(=O)c2cc(F)c(N3CCN(S(=O)(=O)c4ccc(Cl)cc4Cl)CC3)cc21 | -19.7% (active) | 9.07% (active) | 5.84% (active) | 7.92% (active) | 129% | 1.7% (active) | 7.5% (active) | 7.89% (active) | 9.34% (active)
CNC(C)=O | 88.2% | 103% | 102% | 95.8% | 104% | 102% | 105% | 75.8% | 102%
O=C(O)c1cn(C2CC2)c2cc(N3CCN(S(=O)(=O)c4ccc(Cl)c(Cl)c4)CC3)c(F)cc2c1=O | -25.1% (active) | 4.86% (active) | 5.48% (active) | 12.5% | 20.8% | 26.8% | 29.3% | 9.87% (active) | 53.5%
COc1ccc(NC(=O)CSc2nc3ccccc3c(=O)n2-c2ccccc2C(F)(F)F)c(OC)c1OC | 103% | 93.1% | 98% | 97.5% | 97.3% | 89.4% | 127% | 104% | 102%
Cc1ccc(C2=NN(c3ccc(S(=O)(=O)NC(=O)NCc4ccccc4)cc3)C(c3ccc(N(C)C)cc3)C2)c(C)c1 (stereo not drawn) | 21.5% | 16.6% | 30.6% | 55.1% | 57.7% | 88.3% | 54.1% | 38.3% | 33.7%
COc1ccc(NC(=O)CSc2nc3ccc(Cl)cc3c(=O)n2-c2ccccc2C(F)(F)F)c(OC)c1OC | 89.6% | 83.3% | 39.3% | 96.9% | -4.33% (active) | 30.2% | 75.3% | 82.5% | 72.4%
CN(C)c1ncc(-c2ccc(C(F)(F)F)cc2)c(NC2CCCCCC2)n1 | 77.5% | 1.63% (active) | 49.8% | 87.3% | 45.4% | 83.1% | 78.6% | 26.5% | 82.1%
NC(CC(N)C(=O)O)C(=O)O (stereo not drawn) | 89.9% | 98.6% | 100% | 97% | 99.2% | 111% | 108% | 107% | 107%
COc1cc(NCCN=C(N)NC(N)=NC(C)C)c2ncccc2c1 | 74.8% | 73.3% | 87% | 80.2% | -40.1% (active) | 92.3% | -4.12% (active) | 6.45% (active) | 99.4%
O=c1oc2c([nH]c3ccc4ccccc4c32)c2ccccc12 | 102% | 103% | 104% | 112% | 109% | 107% | 118% | 109% | 104%
C[C@]12CC[C@@H]3c4cc(O)c(O)cc4CC[C@H]3[C@@H]1CC[C@@H]2O | 9.22% (active) | 30.9% | 51.6% | 98% | 49.7% | 29.5% | 60.2% | 11.5% | 28.5%
COc1ccc(-c2nc3sccn3c2-c2ccnc(NCCNS(=O)(=O)c3ccc(C(F)(F)F)cc3)n2)cc1 | 11.6% | 8.83% (active) | 7.86% (active) | 59% | 15.9% | 29.6% | 16.2% | 2.1% (active) | 9.11% (active)
COc1ccc(OC)c(C(=O)c2oc3ccc(Br)cc3c2N)c1 | 10.2% | -16.5% (active) | 16.6% | 45.5% | 49.4% | -6.27% (active) | 41.2% | 3.65% (active) | 15.1%
CCCCCC(=O)OCc1ccccc1 | 85.4% | 102% | 102% | 105% | 110% | 93.7% | 96.7% | 102% | 100%
CCCCCCCCCCCCNC(=S)N/N=C/c1ccc(Cl)c(Cl)c1 | 93.8% | 102% | 100% | 93.9% | 99.3% | 114% | 119% | 111% | 113%
CCn1cc(C(=O)O)c(=O)c2cc(F)c(N3CCN(S(=O)(=O)c4c(C)cc(C)cc4C)CC3)cc21 | 64.7% | 64.1% | 81.5% | 88.6% | 91.4% | 101% | 79.4% | 89.2% | 84.8%
Cc1ccc(C(=O)c2sc3nc4c(cc3c2N)CCCC4)c(C)c1 | 9.04% (active) | -12.3% (active) | 17.5% | 47.2% | 39.8% | 19.9% | 41.4% | 12% | 13.9%
O=C(Nc1ccc(I)cc1)c1cccc([N+](=O)[O-])c1O | 31.6% | 6.95% (active) | 17.1% | 43.4% | 19.1% | -2.55% (active) | 30.4% | 7.89% (active) | 9.57% (active)
O=C(O)c1ccc(-n2c(=O)c3ccccc3c3ccccc3c2=O)cc1 | 87.6% | 103% | 111% | 99.6% | 119% | 101% | 116% | 111% | 112%
CCC(=O)Oc1cc(/C=C/C(=O)O[C@H]2C[C@H]3CN4CCc5c([nH]c6cc(OC)ccc56)[C@@H]4C[C@@H]3[C@@H](C(=O)OC)[C@@H]2OC)ccc1OC | 1.95% (active) | 39.9% | 86.8% | 87% | 56.9% | 86.5% | 88.5% | 73.1% | 87.1%
COc1ncc(-c2ccc3ncnc(Nc4cccc(Cl)c4)c3c2)cc1N(S(C)(=O)=O)S(C)(=O)=O | 92.6% | 55.8% | 73.8% | 43.2% | 77.3% | 52.2% | -28.6% (active) | 54.9% | 72.7%

Source: PubChem BioAssay (NCI)
